Reference: PubChem BioAssay
Unmarked numbers belong to inactive results. Activity calls are given as the source filed them. Cut-off read from the data, not from the text of the source, unless noted: active = inhibition above about 25%; inactive = the rest.

What was measured:
[1] = biological target: Nuclear receptor coactivator 1 (Homo sapiens) (UniProt Q15788); assay: NCOA1 GAL4-fusion reporter inhibition – cell-based, luminescence, quadruplicate, confirmation (AID 588820;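 active = mean inhibition above 46.68%, the untreated control wells mean plus 3 SD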;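 note: 0% = DMSO wells and 100% = gossypol 36 µM treated wells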); conditions: HEK293 GAL4-SRC1 luciferase reporter, at 3.6 µM, active compounds read high
[2] = repression of VP16-driven luciferase reporter – cell-based, luminescence, high throughput, counter-screen for SRC1 inhibitor project (AID 588824); conditions: cell-based VP16 transactivation luciferase luminescence; at 3.6 µM; active compounds read high

Nuclear receptor coactivator 1 (Homo sapiens), sequence (Q15788 whole entry, looked up, the tested form may be a part): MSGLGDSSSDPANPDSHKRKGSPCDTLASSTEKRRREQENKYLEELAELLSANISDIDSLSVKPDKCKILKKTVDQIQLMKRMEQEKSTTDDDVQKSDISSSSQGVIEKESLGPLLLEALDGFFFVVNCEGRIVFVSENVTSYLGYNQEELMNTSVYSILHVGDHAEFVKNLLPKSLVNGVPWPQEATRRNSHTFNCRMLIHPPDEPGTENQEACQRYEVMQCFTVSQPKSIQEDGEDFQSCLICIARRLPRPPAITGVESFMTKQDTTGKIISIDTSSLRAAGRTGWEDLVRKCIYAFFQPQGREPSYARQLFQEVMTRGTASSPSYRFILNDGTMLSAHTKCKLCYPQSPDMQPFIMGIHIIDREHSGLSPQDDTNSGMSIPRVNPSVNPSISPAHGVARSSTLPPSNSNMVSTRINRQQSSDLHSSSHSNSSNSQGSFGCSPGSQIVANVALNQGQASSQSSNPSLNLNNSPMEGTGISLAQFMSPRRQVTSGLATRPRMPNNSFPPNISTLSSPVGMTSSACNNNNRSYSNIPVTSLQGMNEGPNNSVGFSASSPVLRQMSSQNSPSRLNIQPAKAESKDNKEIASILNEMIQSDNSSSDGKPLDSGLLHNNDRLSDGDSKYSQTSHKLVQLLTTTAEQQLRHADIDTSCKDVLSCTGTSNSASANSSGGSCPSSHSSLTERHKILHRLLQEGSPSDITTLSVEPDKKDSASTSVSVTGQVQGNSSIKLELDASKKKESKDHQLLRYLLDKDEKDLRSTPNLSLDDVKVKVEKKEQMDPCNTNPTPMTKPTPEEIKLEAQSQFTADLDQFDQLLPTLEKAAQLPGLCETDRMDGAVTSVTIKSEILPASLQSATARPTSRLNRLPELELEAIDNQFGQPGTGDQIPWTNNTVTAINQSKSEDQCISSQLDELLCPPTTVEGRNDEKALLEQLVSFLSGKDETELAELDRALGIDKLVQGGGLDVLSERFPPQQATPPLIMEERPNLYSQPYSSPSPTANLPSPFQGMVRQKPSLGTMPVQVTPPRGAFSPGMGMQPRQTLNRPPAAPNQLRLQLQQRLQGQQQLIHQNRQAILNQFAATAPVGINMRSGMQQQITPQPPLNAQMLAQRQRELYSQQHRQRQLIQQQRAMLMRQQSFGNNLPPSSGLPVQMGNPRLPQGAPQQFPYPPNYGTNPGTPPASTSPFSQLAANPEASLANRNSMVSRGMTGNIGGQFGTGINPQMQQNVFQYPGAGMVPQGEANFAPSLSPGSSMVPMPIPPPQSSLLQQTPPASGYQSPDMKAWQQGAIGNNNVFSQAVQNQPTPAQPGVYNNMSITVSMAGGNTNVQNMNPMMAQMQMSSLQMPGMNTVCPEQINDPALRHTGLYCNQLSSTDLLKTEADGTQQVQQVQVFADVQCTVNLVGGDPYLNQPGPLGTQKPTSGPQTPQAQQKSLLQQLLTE

| Structure (SMILES) | inhibition [1] | inhibition [2] |
| --- | --- | --- |
| Cc1cc(OCC(O)CN2CCc3ccccc3C2)cc(C(C)C)c1 (stereo not given) | -16.6% | -6.97% |
| CC1CCN(C(=O)c2scc3c2OCCO3)CC1 | 18.3% | 8.58% |
| CC(C)C(=O)N1CCN(c2ccc(NC(=O)c3ccc4c(c3)OCCO4)cc2Cl)CC1 | -52.5% | -6.57% |
| CCc1nc2c(OCc3c(C)noc3C)cccn2c1N(C=O)Cc1ccccc1 | -4.23% | -5.1% |
| O=C1NC2(CCN(Cc3ccccc3)CC2)Oc2ccccc21 | -21.7% | -3.3% |
| CC(O)(c1ccccc1)c1nc(-c2cccc(C#N)c2)cs1 (stereo not given) | -22.4% | -4.39% |
| CCOC(=O)N1CCN(C(=O)c2cc(-c3ccncc3)nc3ccccc23)CC1 | -21.2% | 3.82% |
| CCc1ccc2oc(=O)cc(CN3CCN(Cc4ccccc4)CC3)c2c1 | -7.76% | 2.82% |
| CCc1nnc(NC(=O)CCC(=O)NCc2ccccc2Cl)s1 | 10.2% | 6.37% |
| Nc1ccn(C2OC(CO)C(O)C2O)c(=O)n1 (stereo not given) | 24.8% | 20.1% |
| O=C(NCc1ccco1)c1cccc(NC(=O)c2ccco2)c1 | 28.5% | 50% (active) |
| Cc1ccc(C(=O)NCCn2cc(SCC(=O)Nc3cc(C)on3)c3ccccc32)cc1 | 0.49% | -11.3% |
| c1ccc2c(c1)CCN(c1nc3cc4c(cc3s1)OCCO4)C2 | -22.2% | 2.93% |
| O=C(Cc1cccs1)N(CC1CCCO1)C1(C(=O)NC2CCCCC2)CCCCC1 (stereo not given) | 7.13% | 14.9% |
| CCNc1nc(NC(C)(C)C)nc(N2CCCCC2)n1 | 8.01% | 12.6% |
| COc1cccc(C2=CC(=O)CC(C)(C)C2)c1 | 18.3% | 14.3% |
| CSc1nccc(Oc2cncc(Cl)c2)n1 | 8.08% | 5.07% |
| COc1ccc(O)c(C2(O)C(=O)c3ccccc3C2=O)c1 | -5.99% | 3.91% |

| Structure (SMILES) | inhibition [1] | inhibition [2] |
| --- | --- | --- |
| N#Cc1c(N)nc2c(c1-c1ccc(F)cc1)CCC2 | -6.03% | -10.2% |
| CCCn1c(=O)c(C(=O)NC(C)c2ccccc2)c(O)c2ccccc21 (stereo not given) | -10.4% | -9.6% |
| COc1cc2c3c([nH]c2cc1F)C(=O)NCC3 | 19.2% | 14.9% |
| Cc1cc(C)nc(/N=C(\N)Nc2ccc(C(C)C)cc2)n1 | 3.7% | 9.11% |
| Cc1ccccc1COc1cccc(/C=N/NC(=O)c2nnn(-c3nonc3N)c2C)c1 | 7.5% | 18.5% |
| CCCCN(C(=O)/C=C/c1ccccc1)C1CCS(=O)(=O)C1 (stereo not given) | -6.12% | -4.11% |
| CCn1cc(C(=O)NCC(OC)OC)c(=O)c2cc(S(=O)(=O)N(C)C3CCCCC3)ccc21 | 11.4% | 19.8% |
| COc1ccc(OCCN2CCN(C(=O)c3ccc(OC(F)F)c(OC)c3)CC2)cc1 | 2.42% | 2.73% |
| O=C(Nc1ccc(Oc2ccccc2)cc1)c1ccc2sc([C@H]3C[C@H](O)[C@@H](CO)O3)nc2c1 | -13.8% | 19.3% |
| CCc1ccc(-c2nnn(CCC(=O)OC)n2)cc1 | -2.93% | 9.9% |
| C=CCn1c(Oc2ccccc2F)nc2c1c(=O)n(C)c(=O)n2C | 46.6% | 23.6% |
| CCOC(=O)N1CCc2c(sc(NC(=O)CN3CCOCC3)c2C(=O)Nc2ccccc2)C1 | -17.7% | -5.16% |
| CCN(CC)CCNC(=O)CCN1N=C(c2ccccc2)CCC1=O | -4.6% | -9.8% |
| CCCCC(=O)Nc1cccn2ncnc12 | 24.7% | 14.8% |
| O=C(c1ccccc1)C1CCN(C(=O)c2cccs2)CC1 | -10% | -0.27% |
| Cc1ccc(NS(=O)(=O)c2ccc(C(=O)NC3CCN(Cc4ccccc4)CC3)cc2)cc1 | -9.12% | 24.2% |
| COC(=O)C(C)NC(=O)C12CC3CC(C1)CC(c1ccc(C)cc1)(C3)C2 (stereo not given) | -5.33% | 4.73% |
